PD-1 reverse act: reversal of PD-1 mediated T-cell inhibition. primary human CD4 T cells, PD-L1 beads, CellTiter-Glo 96 h. activation, % (concentration not given with the values). 29,000 tested, under 10 active. AID 2316; call rule not given here;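 note: 0% = median vehicle wells and 100% = positive control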
Shh pathway inh: Sonic Hedgehog pathway inhibition; actives 2.1% (n = 22,000); inhibition, % (concentration not given with the values); Shh-LIGHT2 Gli-luciferase reporter, 30 h;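 active = mean inhibition across valid replicates above about 65%, limit read from the data; inconclusive = mean under the limit, yet half or more replicates past it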;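 note: pathway switched on by Shh-conditioned medium diluted 1 in 25 in low serum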
NOMO-1 viab: STK33 inhibitor candidate reducing NOMO-1 cell viability. actives 7.5% (n = 37,000). AID 2330. inhibition, % (concentration not given with the values). NOMO-1 AML viability, CellTiter-Glo luminescence, 72 h; in the data active = inhibition above about 80%; inconclusive = no clear call, values can overlap the other calls
MITF inh: blocks MITF activity | TRPM1 promoter luciferase, luminescence, 24 h | inhibition, % (concentration not given with the values) | actives 0.28% (n = 37,000) | AID 2240; in the data active = inhibition above about 85%; inconclusive = no clear call, values can overlap the other calls; inactive = below about 68%;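 note: human melanocyte line stably carrying TRPM1 promoter luciferase reporter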
Active calls of the source: *. This is a sample that favours compounds with a hit; in the whole collection about 7.9% have one here.

For C[C@@H]1CN([C@H](C)CO)C(=O)Cc2cc(NC(=O)Nc3cccc4ccccc34)ccc2O[C@H]1CN(C)Cc1ccc(C(F)(F)F)cc1 the results were Shh pathway inh -24.3, NOMO-1 viab 105.4* and MITF inh 22.2.
COc1ccc(S(=O)(=O)Nc2ccc3c(c2)CC(=O)N([C@@H](C)CO)C[C@H](C)[C@@H](CN(C)CC2CC2)O3)cc1 was read as PD-1 reverse act 0.1, Shh pathway inh 11.1, NOMO-1 viab -4.4 and MITF inh 0.4.
`Cc1noc(C)c1S(=O)(=O)N(C)C[C@H]1OCCCC[C@@H](C)Oc2ccc(NC(=O)Nc3ccc(C(F)(F)F)cc3)cc2C(=O)N([C@H](C)CO)C[C@@H]1C` gave PD-1 reverse act -2.8, Shh pathway inh 30.6, NOMO-1 viab 104.1* and MITF inh 22.7.
`C[C@@H]1CN([C@@H](C)CO)C(=O)c2cc(NC(=O)C3CC3)ccc2O[C@H]1CN(C)S(=O)(=O)c1ccc(Cl)cc1` gave PD-1 reverse act -1.6, Shh pathway inh 66.8*, NOMO-1 viab -1.5 and MITF inh -10.9.
CC1OC(NC(=O)c2ccccc2F)C(NC(=O)c2ccccc2F)OC1C (stereo unspecified) was read as PD-1 reverse act -0.1, Shh pathway inh 9.8, NOMO-1 viab 9.7 and MITF inh 6.9.
FC(F)(F)c1cc(-c2ccc3ccccc3c2)no1 was read as PD-1 reverse act 0.4, Shh pathway inh -33.0, NOMO-1 viab 88.1* and MITF inh -3.7.
COc1ccc(S(=O)(=O)Nc2ccc3c(c2)CC(=O)N([C@@H](C)CO)C[C@H](C)[C@@H](CN(C)Cc2ccc(Cl)c(Cl)c2)O3)cc1 was read as PD-1 reverse act 3.6, Shh pathway inh 64.8, NOMO-1 viab 88.2* and MITF inh 4.2.
Screening C[C@H](CO)N1C[C@H](C)[C@@H](CN(C)CC2CCCCC2)Oc2ccc(NC(=O)CCCCCC(=O)Nc3ccccc3N)cc2C1=O returned PD-1 reverse act 1.2, NOMO-1 viab 25.9 and MITF inh -3.9.
For Cc1ccc(S(=O)(=O)NC(=O)COc2cccc3ccccc23)c(C)c1 the results were NOMO-1 viab -17.7 and MITF inh 4.2.
C[C@@H]1CN([C@H](C)CO)C(=O)c2cccc(NC(=O)NC3CCCCC3)c2O[C@H]1CN(C)CC1CCCCC1 was read as PD-1 reverse act -4.7, Shh pathway inh 25.1, NOMO-1 viab 104.3* and MITF inh 29.6.
For Cc1ccnc(NC(c2cccc(Cl)c2)c2ccc3ccc(C)nc3c2O)c1 (stereo unspecified) the results were NOMO-1 viab 117.9* and MITF inh 56.3.
Screening C=C1C(=O)O[C@H]2C1C[C@@H](OC(C)=O)[C@@]1(C)[C@@H](OC(C)=O)C[C@@H](OC(C)=O)C(=C)[C@H]21 (stereo partly specified) returned PD-1 reverse act -12.6, Shh pathway inh 50.9, NOMO-1 viab 120.4* and MITF inh 10.5.
Screening Cc1cc(C)c(NC(=O)C(C)N(c2ccc(Oc3ccccc3)cc2)S(C)(=O)=O)c(C)c1 (stereo unspecified) returned NOMO-1 viab 14.7 and MITF inh 4.4.
For COc1ccc(S(=O)(=O)N(C)C[C@@H]2Oc3ccc(NC(=O)Nc4ccc(C(F)(F)F)cc4)cc3C(=O)N([C@@H](C)CO)C[C@H]2C)cc1 the results were PD-1 reverse act -0.1, NOMO-1 viab 48.4 and MITF inh -9.2.
`CCCCCCC/C=C/C(=O)CCc1ccc(O)c(OC)c1` gave PD-1 reverse act -0.3, Shh pathway inh -2.8, NOMO-1 viab 116.4* and MITF inh 5.5.
For C[C@H]1CN([C@@H](C)CO)C(=O)Cc2cc(NC(=O)Nc3ccccc3)ccc2O[C@@H]1CN(C)Cc1ccc(C(F)(F)F)cc1 the results were PD-1 reverse act 0.7, Shh pathway inh -24.8, NOMO-1 viab 54.2 and MITF inh -12.8.
`O=C(Nc1ccccc1C(=O)O)c1ccc(Br)c(S(=O)(=O)N2CCOCC2)c1` gave NOMO-1 viab -14.5 and MITF inh 2.4.
For COc1ccc(S(=O)(=O)N(C)CC(=O)Nc2cccc([N+](=O)[O-])c2)cc1Cl the results were NOMO-1 viab 0.4 and MITF inh -5.6.
Screening C[C@H]1CN([C@@H](C)CO)C(=O)Cc2cc(NC(=O)c3ccncc3)ccc2O[C@H]1CN(C)Cc1ccc(C(=O)Nc2ccccc2N)cc1 returned PD-1 reverse act -3.1, NOMO-1 viab 126.0* and MITF inh 6.2.
For COc1ccccc1OC(=O)NC(C)C the results were PD-1 reverse act 0.1, Shh pathway inh -21.5, NOMO-1 viab -3.7 and MITF inh -11.4.
COC1CC(O[C@H]2CC[C@]3(C)C4CC[C@@]5(C)C(=O)[C@]4(CC[C@@H]3C2)CC[C@@H]5C2=CC(=O)OC2)OC(C)C1OC1OC(COC2OC(CO)C(O)C(O)C2O)C(O)C(O)C1O (stereo partly specified) was read as PD-1 reverse act 1.0, Shh pathway inh 3.2, NOMO-1 viab 111.1* and MITF inh 1.5.

Bioassay records: PubChem, Broad Institute
